# Changes are numbered by the printed parent chain.
# How the values were obtained:
# Assay in all cases: PBM; 200 nM protein, PBS
# Details in all cases: dsDNA, one strand shown
# HESX1 [1] = biological target: HESX1 (Homo sapiens, UniProt Q9UBX0 95-180, R165K)
# HESX1 [2] = biological target: HESX1 (Homo sapiens, UniProt Q9UBX0 95-180)
# PROP1 [3] = biological target: PROP1 (Homo sapiens, UniProt O75360 56-141)
# HESX1 [4] = biological target: HESX1 (Homo sapiens, UniProt Q9UBX0 95-180, R109Q)
# PROP1 [5] = biological target: PROP1 (Homo sapiens, UniProt O75360 56-141, R99H)
# HESX1 [6] = biological target: HESX1 (Homo sapiens, UniProt Q9UBX0 95-180, P111T)
# PROP1 [7] = biological target: PROP1 (Homo sapiens, UniProt O75360 56-141, F88S)
# HESX1 [8] = biological target: HESX1 (Homo sapiens, UniProt Q9UBX0 95-180, F115L)
# NKX2-6 [9] = biological target: T1, NKX2-6 (Homo sapiens, UniProt A6NCS4 118-204)
# T1 sequence: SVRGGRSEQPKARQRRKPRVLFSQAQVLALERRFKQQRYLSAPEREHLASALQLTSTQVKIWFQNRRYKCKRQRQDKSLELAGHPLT
# NKX2-6 [10] = biological target: T2, NKX2-6 (Homo sapiens, UniProt A6NCS4 118-204, F151L)
# T2 sequence: T1 sequence with F34L
# ALX3 [11] = biological target: ALX3 (Homo sapiens, UniProt O95076 139-225, N203Q)
# ALX3 [12] = biological target: ALX3 (Homo sapiens, UniProt O95076 139-225)
# ALX3 [13] = biological target: ALX3 (Homo sapiens, UniProt O95076 139-225, L168Q)
# ALX3 [14] = biological target: ALX3 (Homo sapiens, UniProt O95076 139-225, L168V)
# ALX3 [15] = biological target: ALX3 (Homo sapiens, UniProt O95076 139-225, N203S)
# Sequence of ALX3 (Homo sapiens, UniProt O95076 139-225, N203S) (O95076 139-225 N203S): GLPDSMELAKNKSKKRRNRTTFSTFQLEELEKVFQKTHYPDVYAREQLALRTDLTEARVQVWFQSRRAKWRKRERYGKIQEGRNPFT
# Sequence of HESX1 (Homo sapiens, UniProt Q9UBX0 95-180, P111T) (Q9UBX0 95-180 P111T): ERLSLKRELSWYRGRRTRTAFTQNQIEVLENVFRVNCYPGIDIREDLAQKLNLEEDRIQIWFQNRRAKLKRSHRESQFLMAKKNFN
# Sequence of HESX1 (Homo sapiens, UniProt Q9UBX0 95-180, F115L) (Q9UBX0 95-180 F115L): as the sequence (Q9UBX0 95-180 P111T) above, with T17P, F21L counted along it
# Sequence of HESX1 (Homo sapiens, UniProt Q9UBX0 95-180, R165K) (Q9UBX0 95-180 R165K): as the sequence (Q9UBX0 95-180 P111T) above, with T17P, R71K counted along it
# Sequence of HESX1 (Homo sapiens, UniProt Q9UBX0 95-180, R109Q) (Q9UBX0 95-180 R109Q): as the sequence (Q9UBX0 95-180 P111T) above, with R15Q, T17P counted along it
# Sequence of HESX1 (Homo sapiens, UniProt Q9UBX0 95-180) (Q9UBX0 95-180): as the sequence (Q9UBX0 95-180 P111T) above, with T17P counted along it
# Sequence of ALX3 (Homo sapiens, UniProt O95076 139-225, L168V) (O95076 139-225 L168V): as the sequence (O95076 139-225 N203S) above, with L30V, S65N counted along it
# Sequence of PROP1 (Homo sapiens, UniProt O75360 56-141, F88S) (O75360 56-141 F88S): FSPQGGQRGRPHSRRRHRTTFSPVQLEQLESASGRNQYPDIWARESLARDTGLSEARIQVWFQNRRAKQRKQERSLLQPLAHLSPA
# Sequence of PROP1 (Homo sapiens, UniProt O75360 56-141, R99H) (O75360 56-141 R99H): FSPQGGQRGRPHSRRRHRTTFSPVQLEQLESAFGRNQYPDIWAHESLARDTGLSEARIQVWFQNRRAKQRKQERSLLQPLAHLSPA
# Sequence of ALX3 (Homo sapiens, UniProt O95076 139-225) (O95076 139-225): as the sequence (O95076 139-225 N203S) above, with S65N counted along it
# Sequence of PROP1 (Homo sapiens, UniProt O75360 56-141) (O75360 56-141): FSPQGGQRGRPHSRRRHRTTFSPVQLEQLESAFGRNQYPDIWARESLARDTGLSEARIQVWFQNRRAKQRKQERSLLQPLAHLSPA
# Sequence of ALX3 (Homo sapiens, UniProt O95076 139-225, L168Q) (O95076 139-225 L168Q): as the sequence (O95076 139-225 N203S) above, with L30Q, S65N counted along it
# Sequence of ALX3 (Homo sapiens, UniProt O95076 139-225, N203Q) (O95076 139-225 N203Q): as the sequence (O95076 139-225 N203S) above, with S65Q counted along it
sequence,measurement,setting,value
GAAAGGCC,binding signal,HESX1 [1],"6.41 upbm affinity estimate (log intensity, higher = more binding, comparable within an allelic series)"
same,binding signal,HESX1 [2],"6.39 upbm affinity estimate (log intensity, higher = more binding, comparable within an allelic series)"
same,binding signal,PROP1 [3],"6.76 upbm affinity estimate (log intensity, higher = more binding, comparable within an allelic series)"
same,binding signal,HESX1 [4],"6.49 upbm affinity estimate (log intensity, higher = more binding, comparable within an allelic series)"
same,binding signal,PROP1 [5],"6.79 upbm affinity estimate (log intensity, higher = more binding, comparable within an allelic series)"
same,binding signal,HESX1 [6],"6.47 upbm affinity estimate (log intensity, higher = more binding, comparable within an allelic series)"
same,binding signal,PROP1 [7],"6.75 upbm affinity estimate (log intensity, higher = more binding, comparable within an allelic series)"
same,binding signal,HESX1 [8],"6.63 upbm affinity estimate (log intensity, higher = more binding, comparable within an allelic series)"
CTTGGCGA,binding signal,HESX1 [1],"6.46 upbm affinity estimate (log intensity, higher = more binding, comparable within an allelic series)"
same,binding signal,HESX1 [2],"6.46 upbm affinity estimate (log intensity, higher = more binding, comparable within an allelic series)"
same,binding signal,PROP1 [3],"6.63 upbm affinity estimate (log intensity, higher = more binding, comparable within an allelic series)"
same,binding signal,HESX1 [4],"6.48 upbm affinity estimate (log intensity, higher = more binding, comparable within an allelic series)"
same,binding signal,PROP1 [5],"6.61 upbm affinity estimate (log intensity, higher = more binding, comparable within an allelic series)"
same,binding signal,HESX1 [6],"6.51 upbm affinity estimate (log intensity, higher = more binding, comparable within an allelic series)"
same,binding signal,PROP1 [7],"6.64 upbm affinity estimate (log intensity, higher = more binding, comparable within an allelic series)"
same,binding signal,HESX1 [8],"6.53 upbm affinity estimate (log intensity, higher = more binding, comparable within an allelic series)"
CACCCGGC,binding signal,HESX1 [1],"6.47 upbm affinity estimate (log intensity, higher = more binding, comparable within an allelic series)"
same,binding signal,HESX1 [2],"6.48 upbm affinity estimate (log intensity, higher = more binding, comparable within an allelic series)"
same,binding signal,NKX2-6 [9],"9.18 upbm affinity estimate (log intensity, higher = more binding, comparable within an allelic series)"
same,binding signal,HESX1 [4],"6.53 upbm affinity estimate (log intensity, higher = more binding, comparable within an allelic series)"
same,binding signal,HESX1 [6],"6.47 upbm affinity estimate (log intensity, higher = more binding, comparable within an allelic series)"
same,binding signal,NKX2-6 [10],"9.14 upbm affinity estimate (log intensity, higher = more binding, comparable within an allelic series)"
same,binding signal,HESX1 [8],"6.3 upbm affinity estimate (log intensity, higher = more binding, comparable within an allelic series)"
ATTGATTC,binding signal,HESX1 [1],"7.97 upbm affinity estimate (log intensity, higher = more binding, comparable within an allelic series)"
same,binding signal,HESX1 [2],"8.12 upbm affinity estimate (log intensity, higher = more binding, comparable within an allelic series)"
same,binding signal,HESX1 [4],"7.41 upbm affinity estimate (log intensity, higher = more binding, comparable within an allelic series)"
same,binding signal,HESX1 [6],"7.74 upbm affinity estimate (log intensity, higher = more binding, comparable within an allelic series)"
CGCCCAAG,binding signal,HESX1 [1],"6.57 upbm affinity estimate (log intensity, higher = more binding, comparable within an allelic series)"
same,binding signal,HESX1 [2],"6.59 upbm affinity estimate (log intensity, higher = more binding, comparable within an allelic series)"
same,binding signal,ALX3 [11],"7.75 upbm affinity estimate (log intensity, higher = more binding, comparable within an allelic series)"
same,binding signal,ALX3 [12],"7.67 upbm affinity estimate (log intensity, higher = more binding, comparable within an allelic series)"
same,binding signal,HESX1 [4],"6.54 upbm affinity estimate (log intensity, higher = more binding, comparable within an allelic series)"
same,binding signal,ALX3 [13],"7.8 upbm affinity estimate (log intensity, higher = more binding, comparable within an allelic series)"
same,binding signal,HESX1 [6],"6.5 upbm affinity estimate (log intensity, higher = more binding, comparable within an allelic series)"
same,binding signal,ALX3 [14],"7.74 upbm affinity estimate (log intensity, higher = more binding, comparable within an allelic series)"
same,binding signal,HESX1 [8],"6.55 upbm affinity estimate (log intensity, higher = more binding, comparable within an allelic series)"
same,binding signal,ALX3 [15],"7.78 upbm affinity estimate (log intensity, higher = more binding, comparable within an allelic series)"
AACTCATA,binding signal,HESX1 [1],"7.51 upbm affinity estimate (log intensity, higher = more binding, comparable within an allelic series)"
same,binding signal,HESX1 [2],"7.49 upbm affinity estimate (log intensity, higher = more binding, comparable within an allelic series)"
same,binding signal,HESX1 [4],"7.12 upbm affinity estimate (log intensity, higher = more binding, comparable within an allelic series)"
same,binding signal,HESX1 [6],"7.23 upbm affinity estimate (log intensity, higher = more binding, comparable within an allelic series)"
CAATATCG,binding signal,HESX1 [1],"7.31 upbm affinity estimate (log intensity, higher = more binding, comparable within an allelic series)"
same,binding signal,HESX1 [2],"7.37 upbm affinity estimate (log intensity, higher = more binding, comparable within an allelic series)"
same,binding signal,HESX1 [4],"7.14 upbm affinity estimate (log intensity, higher = more binding, comparable within an allelic series)"
same,binding signal,HESX1 [6],"7.2 upbm affinity estimate (log intensity, higher = more binding, comparable within an allelic series)"
CTAGGGCC,binding signal,HESX1 [1],"6.49 upbm affinity estimate (log intensity, higher = more binding, comparable within an allelic series)"
same,binding signal,HESX1 [2],"6.45 upbm affinity estimate (log intensity, higher = more binding, comparable within an allelic series)"
same,binding signal,ALX3 [11],"7.79 upbm affinity estimate (log intensity, higher = more binding, comparable within an allelic series)"
same,binding signal,ALX3 [12],"7.79 upbm affinity estimate (log intensity, higher = more binding, comparable within an allelic series)"
same,binding signal,HESX1 [4],"6.47 upbm affinity estimate (log intensity, higher = more binding, comparable within an allelic series)"
same,binding signal,ALX3 [13],"7.79 upbm affinity estimate (log intensity, higher = more binding, comparable within an allelic series)"
same,binding signal,HESX1 [6],"6.36 upbm affinity estimate (log intensity, higher = more binding, comparable within an allelic series)"
same,binding signal,ALX3 [14],"7.77 upbm affinity estimate (log intensity, higher = more binding, comparable within an allelic series)"
same,binding signal,HESX1 [8],"6.42 upbm affinity estimate (log intensity, higher = more binding, comparable within an allelic series)"
same,binding signal,ALX3 [15],"7.79 upbm affinity estimate (log intensity, higher = more binding, comparable within an allelic series)"
CGCTCCTC,binding signal,HESX1 [1],"6.29 upbm affinity estimate (log intensity, higher = more binding, comparable within an allelic series)"
same,binding signal,HESX1 [2],"6.25 upbm affinity estimate (log intensity, higher = more binding, comparable within an allelic series)"
same,binding signal,HESX1 [4],"6.53 upbm affinity estimate (log intensity, higher = more binding, comparable within an allelic series)"
same,binding signal,HESX1 [6],"6.33 upbm affinity estimate (log intensity, higher = more binding, comparable within an allelic series)"
same,binding signal,HESX1 [8],"6.5 upbm affinity estimate (log intensity, higher = more binding, comparable within an allelic series)"

# Reference: paper PMC11006913
